# Experimental data reported in PubChem BioAssay (NCI).
# The panel holds about 83,000 compounds, 20% with a hit somewhere; the sample as a whole holds those more often.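 Single-dose data. Exposure time 48 hours. Values below 10 considered active.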 Values without a mark were called inactive. The source made the active and inactive calls.
# Assays:
# Assay in all cases: NCI-60 one-dose screen, 48 h (100 = growth as untreated, 0 = no growth, -100 = all killed)
# Conditions in all cases: 10 µM
# DU-145 prostate = test system: DU-145 prostate
# K-562 leukemia = test system: K-562 leukemia
# MALME-3M melanoma = test system: MALME-3M melanoma
# MDA-MB-231 breast = test system: MDA-MB-231 breast
# RXF 393 renal = test system: RXF 393 renal
# SF-268 CNS = test system: SF-268 CNS
# SF-295 CNS = test system: SF-295 CNS
# SF-539 CNS = test system: SF-539 CNS
# UACC-257 melanoma = test system: UACC-257 melanoma
# M14 melanoma = test system: M14 melanoma
# HCT-15 colon = test system: HCT-15 colon
# HT29 colon = test system: HT29 colon
# SNB-75 CNS = test system: SNB-75 CNS
# SNB-19 CNS = test system: SNB-19 CNS
# U251 CNS = test system: U251 CNS
# PC-3 prostate = test system: PC-3 prostate
# SK-MEL-5 melanoma = test system: SK-MEL-5 melanoma
# UACC-62 melanoma = test system: UACC-62 melanoma
# LOX IMVI melanoma = test system: LOX IMVI melanoma
# SK-MEL-28 melanoma = test system: SK-MEL-28 melanoma
Compound,growth (DU-145 prostate),growth (K-562 leukemia),growth (MALME-3M melanoma),growth (MDA-MB-231 breast),growth (RXF 393 renal),growth (SF-268 CNS),growth (SF-295 CNS),growth (SF-539 CNS),growth (UACC-257 melanoma),growth (M14 melanoma),growth (HCT-15 colon),growth (HT29 colon),growth (SNB-75 CNS),growth (SNB-19 CNS),growth (U251 CNS),growth (PC-3 prostate),growth (SK-MEL-5 melanoma),growth (UACC-62 melanoma),growth (LOX IMVI melanoma),growth (SK-MEL-28 melanoma)
COc1ccc(-c2cc(-c3ccc(Cl)cc3)nc(SCCCC(=O)NO)n2)cc1OC,14.2%,3.01% (active),6.86% (active),6.55% (active),-38.2% (active),8.6% (active),-32.6% (active),-35.7% (active),16.1%,-40.2% (active),-4% (active),6.66% (active),2.56% (active),14.8%,12.4%,-5.41% (active),-55.9% (active),-60.1% (active),-64.8% (active),–
O=C(NCCNC(=O)c1ccc(F)cc1)Nc1ccc(-n2cc(-c3ccncc3)c(-c3ccc(Cl)c(O)c3)n2)cc1,2.26% (active),6.23% (active),3.35% (active),-29.1% (active),3.36% (active),5.76% (active),-59.1% (active),-37.7% (active),24.1%,-44.4% (active),19.5%,-45.3% (active),18.7%,22.7%,-19.9% (active),-5.9% (active),-84.9% (active),7.05% (active),-3.97% (active),–
O=C(Nc1cc(Cl)cc2c1-c1ccc(Cl)cc1C2O)C(Cl)Cl (stereo not drawn),60.1%,81.9%,105%,74.4%,63.8%,91.9%,83.4%,84.2%,89.8%,85.3%,82.5%,84.9%,65.9%,70%,78.4%,67.7%,41.5%,60.3%,76.2%,84.6%
COc1ccc2c(c1)C(=O)/C(=C/c1ccc([N+](=O)[O-])o1)O2,-85% (active),-34.8% (active),-77.8% (active),-76.9% (active),-78.3% (active),-72.7% (active),3.29% (active),-49.8% (active),-85.6% (active),-64.2% (active),-48.5% (active),-63% (active),9.47% (active),19.9%,-55.1% (active),58.9%,-91.3% (active),-89% (active),-77.4% (active),-71.1% (active)
COc1cc(/C=C2\CCCC3=C2NC(N)=NC3c2cc(OC)c(OC)c(OC)c2)cc(OC)c1OC (stereo not drawn),-9.85% (active),6.43% (active),-42.5% (active),28.9%,-88% (active),15.1%,-35.3% (active),25.9%,-31.1% (active),-36.1% (active),-4.55% (active),-35.4% (active),45.7%,61.6%,-85.2% (active),25.9%,-96.5% (active),-41.1% (active),-46.7% (active),24.9%
Cc1cc(CCNC=O)c(C)c2c1sc1ccccc12,112%,97.2%,105%,79.9%,80%,92.5%,94.8%,87.2%,90.1%,118%,90.2%,97.1%,81.9%,85.1%,92%,84.7%,78.8%,79.1%,98.4%,89.9%
O=[N+]([O-])c1ccc(/C(=C/c2ccccc2)[n+]2ccccc2)cc1,127%,91.9%,125%,111%,105%,128%,102%,107%,101%,114%,104%,106%,98.7%,103%,94.3%,99%,103%,100%,105%,105%
COc1cc(-c2nn(-c3cccc(NC(=O)NCCNS(=O)(=O)c4ccc(Cl)cc4)c3)cc2-c2ccncc2)ccc1Cl,11.5%,2.85% (active),10.9%,-2.68% (active),-13.6% (active),13.1%,-44.8% (active),-38.5% (active),33%,-24.7% (active),26.5%,-24.4% (active),0.927% (active),38.1%,-0.109% (active),7.5% (active),-74.6% (active),25.6%,-0.864% (active),21.4%
C=CCSC(CC)(CC)C(=O)NC,120%,98.3%,115%,114%,107%,112%,105%,103%,92.1%,103%,101%,87%,89.5%,102%,101%,101%,103%,103%,100%,110%
O=C(/C=C/C=C/c1c(C2CC2)nc2ccccc2c1-c1ccc(F)cc1)c1cccs1,20.4%,5.43% (active),-35.1% (active),25.1%,-54.2% (active),43.4%,18.3%,-32.8% (active),-35.4% (active),3.19% (active),18.6%,-38.5% (active),43.4%,42.3%,-19.4% (active),24.9%,-77.1% (active),13.3%,-71.5% (active),-2.12% (active)
COc1cc(C2C(C#N)=C(N)Oc3cc(O)ccc32)cc(OC)c1OC (stereo not drawn),11.1%,9.12% (active),43.5%,36.1%,-9.12% (active),50.4%,0.55% (active),4.64% (active),64.2%,-15.6% (active),30.1%,2.42% (active),33.9%,44.9%,11.1%,21.5%,23%,38.4%,45.7%,58%
CCOC(=O)c1cc(C(=O)c2ccc(Cl)cc2)n2ccc(-c3cc[n+](CC(=O)c4ccc(OC)cc4)cc3)cc12,30.3%,-52.9% (active),99.6%,70.9%,73.6%,78.5%,106%,89.5%,101%,56.8%,75.5%,-9.81% (active),93.2%,77%,13.2%,51.5%,98.3%,107%,12.9%,99.6%
Cc1c(Cl)cccc1NC(=O)CCCl,106%,88.2%,108%,121%,112%,97.8%,106%,102%,89.2%,97%,110%,95.4%,98.1%,96.7%,91%,94.3%,104%,93.2%,101%,108%
CC(=O)[C@H]1CC[C@]2(C)[C@@H]1CC[C@@H]1[C@@]3(C)CC(CCC#N)(CCC#N)C(=O)C(C)(C)[C@@H]3CC[C@]12C,108%,110%,105%,105%,90.6%,98.9%,98.2%,101%,107%,95.9%,100%,98.8%,84.5%,93.7%,102%,93.8%,86.6%,82.4%,94.1%,93.9%
CCCC1(CN2c3ccccc3Sc3ccc(Cl)cc32)CCN(CC)C1 (stereo not drawn),-32.3% (active),-61.9% (active),-61.5% (active),-28.4% (active),-33.7% (active),25.9%,-89.4% (active),-7.27% (active),4.91% (active),-93.2% (active),3.6% (active),-68% (active),1.99% (active),-36.3% (active),-92% (active),5.75% (active),-95.9% (active),-21.4% (active),-100% (active),-67.8% (active)
COc1cc(OC)c2c(=O)c(O)c(-c3ccccc3)oc2c1,70.7%,70.6%,101%,67.9%,67.6%,66.4%,98.3%,79.7%,84.2%,73.2%,51.7%,99.6%,76%,62.4%,47.1%,67.1%,72.4%,72.1%,59.1%,95.8%
